Source: the antibiotic and cytotoxicity screens of Wong et al. (2023)
In all, about 39,000 compounds went through this assay and about 3,300 (8.5%) were called active. Many of the other results were omitted from the sample, so actives are more common in it than they were.

Test system: HepG2
Test: cytotoxicity call (relative viability < 0.9)
Conditions: 10 µM

SMILES | cytotoxicity call
CN1CCN(C(=O)C[C@H]2CC[C@H]3[C@@H](COc4ccc(NC(=O)c5ccc(F)c(F)c5)cc4C(=O)N3C)O2)CC1 | inactive
C[C@@H]1CCCCO[C@@H](CN(C)Cc2ccncc2)[C@@H](C)CN([C@@H](C)CO)C(=O)c2cc(NC(=O)CCC(F)(F)F)ccc2O1 | inactive
C[C@@H]1CN([C@@H](C)CO)C(=O)c2cc(NC(=O)CCCCCC(=O)Nc3ccccc3N)ccc2O[C@H]1CN(C)CC1CCCCC1 | inactive
C[C@@H]1CN([C@@H](C)CO)C(=O)Cc2cc(NS(=O)(=O)c3ccc(F)cc3)ccc2O[C@H]1CN(C)Cc1ccc(Cl)c(Cl)c1 | inactive
COc1ccc(NC(=O)Nc2ccc3c(c2)CC(=O)N([C@@H](C)CO)C[C@@H](C)[C@H](CN(C)Cc2ccc(Cl)c(Cl)c2)O3)cc1 | inactive
Cc1cc(C)n(C(=O)Cn2cc([N+](=O)[O-])cn2)n1 | inactive
OCc1cccc(Cn2cncn2)c1 | inactive
C[C@@H]1CCCCO[C@H](CN(C)C(=O)Nc2cccc3ccccc23)[C@H](C)CN([C@@H](C)CO)C(=O)c2cc(NC(=O)Cc3ccccc3)ccc2O1 | inactive
NC[C@@H]1O[C@H](C23CC4CC(CC(C4)C2)C3)Cc2c1ccc(O)c2O | inactive
C[C@H](CO)N1C[C@H](C)[C@@H](CN(C)Cc2ccc(C(=O)Nc3ccccc3N)cc2)Oc2c(NC(=O)Nc3ccccc3)cccc2C1=O | inactive
C[C@@H]1CN([C@H](C)CO)C(=O)Cc2cc(NC(=O)Nc3cccc4ccccc34)ccc2O[C@H]1CN(C)C(=O)NC1CCCCC1 | inactive
Nc1nc(=O)[nH]cc1NC(=O)c1ccccc1 | inactive
Cc1ccc(S(=O)(=O)N(C)C[C@H]2Oc3ccc(NC(=O)NC(C)C)cc3C(=O)N([C@@H](C)CO)C[C@@H]2C)cc1 | inactive
C[C@@H]1CN([C@@H](C)CO)C(=O)c2cc(NC(=O)CCCCCC(=O)Nc3ccccc3N)ccc2O[C@@H]1CN(C)Cc1ccc(-c2ccccc2)cc1 | active
CO[C@H](C(=O)[C@@H](O)[C@@H](C)O)[C@@H]1Cc2cc3cc(O[C@H]4C[C@@H](O[C@H]5C[C@@H](O)[C@H](O)[C@@H](C)O5)[C@@H](O)[C@@H](C)O4)c(C)c(O)c3c(O)c2C(=O)[C@H]1O[C@H]1C[C@@H](O[C@H]2C[C@@H](O[C@H]3C[C@](C)(O)[C@H](O)[C@@H](C)O3)[C@H](O)[C@@H](C)O2)[C@H](O)[C@@H](C)O1 | active
Cc1ccc(S(=O)(=O)N(C)C[C@@H]2Oc3ccc(NS(=O)(=O)c4cccs4)cc3CC(=O)N([C@H](C)CO)C[C@@H]2C)cc1 | inactive
CN(C)CCCN1c2ccccc2CCc2ccccc21.Cl | active
CCCCCCCCCCCCCCCC(=O)OCC(NC(=O)C(Cl)Cl)C(O)c1ccc([N+](=O)[O-])cc1 (stereo unspecified) | inactive
C[C@@H]1CCCCO[C@@H](CN(C)Cc2ccc(C(F)(F)F)cc2)[C@@H](C)CN([C@H](C)CO)C(=O)c2cc(NC(=O)NC3CCCCC3)ccc2O1 | inactive
COc1ccc(S(=O)(=O)N(C)C[C@@H]2Oc3ncc(C#CC4(O)CCCC4)cc3C(=O)N([C@@H](C)CO)C[C@@H]2C)cc1 | inactive
COc1ccc(NC(=O)N(C)C[C@@H]2Oc3ccc(NC(=O)Nc4ccc(C(F)(F)F)cc4)cc3C(=O)N([C@@H](C)CO)C[C@@H]2C)cc1 | inactive
C[C@@H]1CN([C@H](C)CO)C(=O)c2cccc(NC(=O)c3nc4ccccc4s3)c2O[C@H]1CN(C)CC1CCCCC1 | inactive

SMILES | cytotoxicity call
C/C(=N\N)c1c(C)cc(C)[nH]c1=O | inactive
C[C@@H]1CN([C@@H](C)CO)C(=O)Cc2cc(NC(=O)Nc3cccc4ccccc34)ccc2O[C@@H]1CN(C)C(=O)Nc1cccc2ccccc12 | inactive
CC(C)(C)[S@@](=O)N1Cc2cc(C(=O)NCc3ccc4c(c3)OCO4)nc(-c3cccc(-c4cccnc4)c3)c2[C@H]1CCO | inactive
COc1ccc(CN(C)C[C@H]2Oc3c(NC(=O)Nc4ccc(C(F)(F)F)cc4)cccc3C(=O)N([C@H](C)CO)C[C@@H]2C)cc1 | inactive
C[C@@H]1CCCCO[C@@H](CN(C)C(=O)NC2CCCCC2)[C@@H](C)CN([C@@H](C)CO)C(=O)c2cc(NC(=O)Nc3ccc(C(F)(F)F)cc3)ccc2O1 | inactive
COc1cccc(S(=O)(=O)N(C)C[C@@H]2OCc3cnnn3CCCC(=O)N([C@@H](C)CO)C[C@@H]2C)c1 | inactive
C[C@@H]1CN([C@H](C)CO)C(=O)CCCn2cc(nn2)CO[C@@H]1CN(C)C(=O)C1CC1 | inactive
CC(C)NC(=O)N(C)C[C@@H]1Oc2ccc(NC(=O)CCCN(C)C)cc2C(=O)N([C@@H](C)CO)C[C@@H]1C | inactive
C[C@@H]1CN([C@@H](C)CO)C(=O)CCCn2nncc2CO[C@H]1CN(C)Cc1ccc(C(=O)Nc2ccccc2N)cc1 | inactive
CC(C)=CCc1c2c(c3occ(-c4ccc(O)c(O)c4)c(=O)c3c1O)C=CC(C)(C)O2 | active
C[C@H](CO)N1C[C@H](C)[C@H](CN(C)S(=O)(=O)c2ccccc2F)Oc2ncc(C#Cc3ccccc3)cc2C1=O | inactive
COCCOC(=O)C1=C(C)NC(C)=C(C(=O)OC(C)C)C1c1cccc([N+](=O)[O-])c1 (stereo unspecified) | inactive
COc1cc(C(=O)OCCCN2CCN(CCCOC(=O)c3cc(OC)c(OC)c(OC)c3)CC2)cc(OC)c1OC | inactive
COc1cc(-c2coc3cc(OCc4ccccc4)c(OC)c(O)c3c2=O)cc(OCc2ccccc2)c1OC | inactive
C[C@@H]1CCCCO[C@H](CN(C)S(=O)(=O)c2ccc(F)cc2)[C@@H](C)CN([C@H](C)CO)C(=O)c2cc(NC(=O)NC3CCCCC3)ccc2O1 | active
C[C@H](CO)N1C[C@H](C)[C@H](CN(C)S(C)(=O)=O)Oc2cc(C#Cc3ccc(F)cc3)ccc2S1(=O)=O | active
C[C@H](CO)N1C[C@H](C)[C@@H](CN(C)Cc2ccc(C(=O)O)cc2)Oc2ccc(NC(=O)c3ccncc3)cc2CC1=O | inactive
Nc1cc([N+](=O)[O-])ccc1C(=O)O | inactive
C[C@@H]1CCCCO[C@H](CN(C)Cc2ccccc2)[C@H](C)CN([C@@H](C)CO)C(=O)c2cc(NC(=O)c3ccncc3)ccc2O1 | inactive
C[C@@H]1CN([C@@H](C)CO)C(=O)c2cc(N(C)C)ccc2O[C@@H](C)CCCCO[C@H]1CN(C)C(=O)CCCN(C)C | inactive
COc1ccc(CN(C)C[C@H]2OCCCC[C@H](C)Oc3ccc(NC(=O)Nc4ccc(OC)cc4)cc3C(=O)N([C@@H](C)CO)C[C@@H]2C)cc1 | active
C[C@H](CO)N1C[C@H](C)[C@H](CN(C)Cc2ccc(Oc3ccccc3)cc2)Oc2c(NC(=O)c3nc4ccccc4s3)cccc2C1=O | inactive

SMILES | cytotoxicity call
CC(C)c1cn(CC[C@H]2CC[C@H](N)[C@@H](CO)O2)nn1 | inactive
O=C1CN(S(=O)(=O)Cc2ccccc2)C[C@H]2[C@@H](c3ccc(C#Cc4cccc(F)c4)cc3)[C@@H](CO)N12 | inactive
C[C@@H]1CN([C@H](C)CO)C(=O)c2cccc(NS(=O)(=O)c3ccccc3)c2O[C@@H]1CN(C)S(=O)(=O)c1ccccc1 | inactive
Cc1ccc(S(=O)(=O)N(C)C[C@H]2OCCCC[C@H](C)Oc3ccc(NC(=O)c4ccccc4)cc3C(=O)N([C@@H](C)CO)C[C@H]2C)cc1 | inactive
C=CCOC(=O)[C@H]1[C@@H]2C(=O)O[C@@H](c3ccccc3)[C@@H](c3ccccc3)N2[C@@H](c2ccc(OCCOC(=O)[C@@H]3C[C@@H]4C(=O)N[C@@H](CC(C)C)C(=O)N4[C@@H]3c3cccc(OCCO)c3)cc2)[C@]12C(=O)Nc1ccc(I)cc12 | inactive
O=S(=O)(NCc1ccco1)N1CCOCC1 | inactive
C[C@@H]1CN([C@@H](C)CO)C(=O)c2cc(NC(=O)Nc3ccc(F)cc3)ccc2O[C@@H](C)CCCCO[C@H]1CN(C)C(=O)CCCN(C)C | inactive
C[C@@H]1CN([C@H](C)CO)C(=O)Cc2cc(NC(=O)c3ccncc3)ccc2O[C@@H]1CN(C)Cc1ccc(Oc2ccccc2)cc1 | inactive
CN(C)CC(=O)N1CC(=O)N2[C@H](CO)[C@@H](c3ccc(C#Cc4cccnc4)cc3)[C@@H]2C1 | inactive
C[C@H]1CN([C@@H](C)CO)C(=O)Cc2cc(NC(=O)Cc3cn(C)c4ccccc34)ccc2O[C@@H]1CN(C)Cc1ccc(C(=O)Nc2ccccc2N)cc1 | inactive
C[C@@H]1CCCCO[C@@H](CN(C)C(=O)c2ccncc2)[C@@H](C)CN([C@H](C)CO)C(=O)c2cc(NC(=O)NC3CCCCC3)ccc2O1 | inactive
C[C@H](CO)N1C[C@H](C)[C@H](CN(C)S(=O)(=O)c2ccc(Cl)cc2)Oc2ccc(NC(=O)C3CC3)cc2CC1=O | inactive
C[C@H]1CN([C@@H](C)CO)C(=O)c2ccccc2-c2ccccc2CO[C@H]1CN(C)C(=O)Nc1cccc(F)c1 | inactive
C[C@@H]1CCCCO[C@@H](CN(C)CC2CC2)[C@H](C)CN([C@@H](C)CO)C(=O)c2cc(NC(=O)c3ccccc3)ccc2O1 | inactive
C[C@H](CO)N1C[C@H](C)[C@@H](CN(C)S(=O)(=O)c2ccc(Cl)cc2)Oc2ccc(NS(=O)(=O)c3cn(C)cn3)cc2C1=O | inactive
Cc1ccc(S(=O)(=O)N(C)C[C@@H]2Oc3ccc(NC(=O)Nc4ccc(C(F)(F)F)cc4)cc3C(=O)N([C@@H](C)CO)C[C@H]2C)cc1 | active
C=CCn1c(=O)c2cnc(Nc3ccc(N4CCN(C)CC4)cc3)nc2n1-c1cccc(C(C)(C)O)n1 | active
C[C@H]1CCCCO[C@H](CN(C)CC2CC2)[C@@H](C)CN([C@@H](C)CO)C(=O)c2cc(NC(=O)Nc3ccc(C(F)(F)F)cc3)ccc2O1 | inactive
C[C@@H]1CCCCO[C@@H](CN(C)C(=O)C2CCCCC2)[C@H](C)CN([C@@H](C)CO)C(=O)c2cc(NC(=O)Nc3ccc(F)cc3)ccc2O1 | inactive
CNC(=O)C[C@H]1CC[C@H]2[C@@H](COC[C@@H](O)CN2C(=O)c2ccc3c(c2)OCO3)O1 | inactive
C[C@@H]1CN([C@@H](C)CO)C(=O)Cc2cc(NC(=O)Nc3ccc(C(F)(F)F)cc3)ccc2O[C@@H]1CN(C)C(=O)NC1CCCCC1 | active
COc1ccccc1C#Cc1ccc2c(c1)O[C@H](CN(C)Cc1ccncc1)[C@H](C)CN([C@H](C)CO)S2(=O)=O | active
